This is an account of results in PubChem BioAssay (NCATS).

The nature of assay [1]: Primary qHTS to identify inhibitors of SARS-CoV-2 cell entry (AID 1645846). Also: nearly all actives have a fitted effect of over 45% in size. Also: potency is read from the fitted curve at half-maximal effect. Conditions: SARS-CoV-2 pseudovirus cell entry assay, luminescence; activity change, negative = inhibition: at 57.1 µM (top of the series) unless noted. Summed up: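 Using luciferase-reporting pseudoviruses carrying Wuhan-Hu-1 spike, the screen tracks entry into stably ACE2-expressing cells over 48 hr. Activity is expressed relative to spike particles versus particles lacking any fusion protein.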

The nature of assay [2]: Cytotoxicity counterscreen for inhibitors of SARS-CoV-2 cell entry (AID 1645845). Also: nearly all actives have a fitted effect of over 50% in size. Conditions: outcome: dose series up to 57.1 µM unless noted. Summed up: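 Counterscreen run in the same HEK293-ACE2 line as the pseudotyped-particle entry assay, without particles. Viability after 48 h at 37 C was read as ATP luminescence, scaled between cell-containing and cell-free wells.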
A general note: A counterscreen serves to expose hits that act by an unwanted route or on another target.

Assay [3] can be described thus: VSVG counterscreen qHTS to identify inhibitors of SARS-CoV-2 cell entry (AID 1645847). Also: potency is read from the fitted curve at half-maximal effect; nearly all actives have a fitted effect of over 65% in size. A digest of the protocol: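 Entry of VSV-G pseudotyped particles into human ACE2-expressing HEK293 cells was measured by luciferase luminescence 48 h after infection, with compound added 1 h beforehand.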
Assay [4] is described as follows: qHTS profiling of the MIPE4 collection as inhibitors of Plasmodium falciparum (3D7) proliferation (AID 743344; call rule not given here;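 also: scaled between DMSO vehicle wells and 0.29 µM artemisinin as full inhibition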). Conditions: P. falciparum 3D7 in erythrocytes, SYBR Green DNA fluorescence, 72 h; at 28.5 µM (top of the series). Summed up: (§1)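 Parasite DNA was quantified by SYBR Green I fluorescence (ex 485, em 535 nm) after overnight lysis in saponin/Triton buffer at room temperature. Cultures at 0.3% parasitemia and 2.5% hematocrit were first exposed to compound for 72 h at 37 C; signals were normalised to artemisinin (0.29 uM) and vehicle wells.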

Assay [5] can be described thus: qHTS profiling of the MIPE4 collection as inhibitors of Plasmodium falciparum (DD2) proliferation (AID 743345; call rule not given here). The following applies: P. falciparum Dd2 in erythrocytes, SYBR Green DNA, 72 h; at 28.5 µM (top of the series). Summed up: as §1
In general terms: Quantitative high-throughput screening tests each substance at several concentrations.

Assay [6] in a line: qHTS profiling of the MIPE4 collection as inhibitors of Plasmodium falciparum (DD2) proliferation (Rep 2) (AID 743346; call rule not given here). The following applies: P. falciparum Dd2 in erythrocytes, SYBR Green DNA, 72 h; at 28.5 µM (top of the series). Summed up: as §1
Assay [7] can be described thus: qHTS profiling of the MIPE4 collection as inhibitors of Plasmodium falciparum (HB3) proliferation (AID 743347; call rule not given here;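 also: plate controls were DMSO vehicle wells for no effect and artemisinin wells for full effect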). The following applies: P. falciparum HB3 in erythrocytes, SYBR Green DNA, 72 h; at 28.5 µM (top of the series). A digest of the protocol: as §1
Assay [8] has as its target Glutathione peroxidase 1 (Homo sapiens) (UniProt P07203). As to the kind of experiment: Primary qHTS Assay for Inhibitors of Recombinant Selenoprotein Glutathione Peroxidase 1 (GPX1) (AID 1845191; active = well fitted curve in the direction sought with a large enough effect; an effect the other way counts as inactive or inconclusive; also: nearly all actives have a fitted effect of over 65% in size). A digest of the protocol: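 GR-coupled readout: NADPH consumption tracked by fluorescence, ex 340/em 450 nm, at t=0 and after 15 min at RT. Final mix 10 nM GPX1, 1 mM GSH, 0.5 mM CHP, 0.5 mM NADPH, 100 nM GR, 0.01% BSA, following 30 min enzyme–compound preincubation.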

The target of assay [9] is Phospholipid hydroperoxide glutathione peroxidase GPX4 (Homo sapiens) (UniProt P36969). As to the kind of experiment: Primary qHTS Assay for Inhibitors of Recombinant Selenoprotein Glutathione Peroxidase 4 (GPX4) (AID 1845192; active = well fitted curve in the direction sought with a large enough effect; an effect the other way counts as inactive or inconclusive; also: nearly all actives have a fitted effect of over 65% in size; as to activity change, negative = inhibition: % is scaled to controls: 0 for no effect and ±100 for the full control effect). Summed up: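 Steps: GPX4 plus compound, 30 min RT; add GR/GSH/NADPH master mix; start with cumene hydroperoxide; read 340/450 nm fluorescence at 0 and 15 min. Finals were 200 nM GPX4, 1 mM GSH, 0.5 mM CHP, 0.5 mM NADPH, 100 nM GR.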
Sequence of Phospholipid hydroperoxide glutathione peroxidase GPX4 (Homo sapiens) (P36969 whole entry, looked up): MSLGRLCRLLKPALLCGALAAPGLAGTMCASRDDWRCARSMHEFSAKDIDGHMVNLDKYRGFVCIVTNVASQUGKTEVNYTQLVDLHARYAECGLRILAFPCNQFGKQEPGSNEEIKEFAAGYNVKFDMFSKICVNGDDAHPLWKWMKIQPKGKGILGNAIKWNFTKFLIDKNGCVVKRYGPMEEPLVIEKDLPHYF

Assay [10] can be described thus: qHTS drug screen for cell cycle checkpoint inhibitors in PARPi-resistant BRCA-mutant ovarian cancer cell lines. (AID 1963452). The following applies: PEO1/OlaR viability, CellTiter-Glo luminescence, 96 h, stronger effect = lower value. Summed up: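 PEO1, PEO4 and PEO1/OlaR ovarian cancer cells, 600 per well, exposed 96 h at 37C to a dilution series. Viability read by CellTiter-Glo luminescence, normalized to DMSO and empty wells; activity summarized as Z-AUC.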

The nature of assay [11]: Primary qHTS for inhibitors of nuclear receptor binding SET domain protein 2 (NSD2) in an isogenic RCH-ACV NSD2 p.E1099K mutant (9B) (AID 1645876; active = well fitted curve in the direction sought with a large enough effect; an effect the other way counts as inactive or inconclusive; also: nearly all actives have a fitted effect of over 70% in size).
A short description of assay [12]: Primary qHTS for inhibitors of nuclear receptor binding SET domain protein 2 (NSD2) in an RCH-ACV wild type WT cells (2C) (AID 1645877; active = well fitted curve in the direction sought with a large enough effect; an effect the other way counts as inactive or inconclusive; also: nearly all actives have a fitted effect of over 70% in size).
The target in assay [13] is Nuclear receptor subfamily 1 group I member 3 (Homo sapiens) (UniProt Q14994). As to the kind of experiment: Primary qHTS for antagonist of constitutive androstane receptor (CAR) against the NCATS DSHEA and TCM libraries (AID 1794836; active = well fitted curve in the direction sought with a large enough effect; an effect the other way counts as inactive or inconclusive;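 also: HepG2 cells stably expressing hCAR with CYP2B6 luciferase reporter stimulated by CITCO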). Summed up: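 HepG2-CYP2B6-hCAR cells, attached 5 h, given compounds plus CITCO agonist […], incubated 24 h at 37 C. Luciferase luminescence read, multiplexed with CellTiter-Fluor viability (Ex/Em 405/540 nm).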
Sequence of Nuclear receptor subfamily 1 group I member 3 (Homo sapiens) (Q14994 whole entry, looked up): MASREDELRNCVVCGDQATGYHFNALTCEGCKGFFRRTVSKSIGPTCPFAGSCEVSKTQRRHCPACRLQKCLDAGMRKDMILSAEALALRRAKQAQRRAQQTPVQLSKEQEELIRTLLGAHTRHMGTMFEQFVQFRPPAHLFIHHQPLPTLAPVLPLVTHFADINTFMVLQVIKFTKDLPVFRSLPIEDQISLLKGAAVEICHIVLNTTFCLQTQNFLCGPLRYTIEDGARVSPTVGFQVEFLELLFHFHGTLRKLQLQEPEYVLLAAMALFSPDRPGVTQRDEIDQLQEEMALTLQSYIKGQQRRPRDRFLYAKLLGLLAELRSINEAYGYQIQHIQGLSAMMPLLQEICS

A short description of assay [14]: KB-8-5-11 P-gp reporter qHTS against the NCATS DSHEA and TCM libraries (AID 1919977; active = well fitted curve in the direction sought with a large enough effect; an effect the other way counts as inactive or inconclusive; also: 0% is about no effect). A digest of the protocol:
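Viability of drug-resistant KB-8-5-11 cells is measured by CellTiter-Glo luminescence following roughly 72 h treatment at 37C. Substances were titrated, with bortezomib as intraplate control.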

In assay [15] the target is Alpha-galactosidase (Coffea arabica) (UniProt Q42656). As to the kind of experiment: Counterscreen for Glucocerebrosidase Inhibitors: qHTS Assay for Coffee Bean alpha-Galactosidase at pH 5.9 (AID 998; active = well fitted curve in the direction sought with a large enough effect; an effect the other way counts as inactive or inconclusive;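 also: plate controls were uninhibited enzyme for no effect and no-enzyme basal signal for full effect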). Summed up:
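Enzyme 2 nM + cpd (0.7 nM–77 uM titration) + 4-MU-alpha-Gal 80 uM, pH 5.9 citrate/Tween-20, RT 20 min, NaOH/glycine stop pH 10, fluor 365/440. Normalized to no-enzyme and full-activity controls; Hill-fit AC50.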

Assay [16] in a line: Validation screen for inhibitors of Lassa infection (AID 463096). Also: % is scaled to controls: 0 for no effect and ±100 for the full control effect.
Where [17] appears, read: measured here: PEO1 parental Z-AUC.

Inconclusive results are not listed. The source made the active and inactive calls. Unless noted, calls follow the shape of the full dose curve.

Sequence of Glutathione peroxidase 1 (Homo sapiens) (P07203 whole entry, looked up): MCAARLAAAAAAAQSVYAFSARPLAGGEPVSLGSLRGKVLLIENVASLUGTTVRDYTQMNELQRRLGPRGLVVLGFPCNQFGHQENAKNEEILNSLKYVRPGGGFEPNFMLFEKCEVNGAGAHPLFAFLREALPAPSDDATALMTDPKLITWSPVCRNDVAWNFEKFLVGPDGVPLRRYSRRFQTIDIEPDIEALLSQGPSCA
Sequence of Alpha-galactosidase (Coffea arabica) (Q42656 whole entry, looked up): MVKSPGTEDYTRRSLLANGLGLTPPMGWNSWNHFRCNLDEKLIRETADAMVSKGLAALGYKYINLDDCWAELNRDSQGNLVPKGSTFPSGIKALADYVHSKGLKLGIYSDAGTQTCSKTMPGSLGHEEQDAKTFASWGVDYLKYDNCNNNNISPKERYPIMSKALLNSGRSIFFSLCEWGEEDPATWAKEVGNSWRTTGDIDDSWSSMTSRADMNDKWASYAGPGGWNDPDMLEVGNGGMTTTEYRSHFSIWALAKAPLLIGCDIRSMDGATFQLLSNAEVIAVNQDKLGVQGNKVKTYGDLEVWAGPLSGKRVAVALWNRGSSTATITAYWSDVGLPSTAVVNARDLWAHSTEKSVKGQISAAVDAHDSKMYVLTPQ

With `FC(F)(F)c1ccc(/C=C/c2nc(COc3ccc(CCCCn4ccnn4)cc3)co2)cc1`, in [1], the activity change, negative = inhibition was -95.9%.

Turning to `NC(=O)[C@H]1CCS[C@@H]2C[C@]3(CCCN3C(=O)Cc3ccc(NC(=O)COc4ccc(Cl)cc4Cl)cc3)C(=O)N12`, in assay [1], the Potency was 25.1 µM (active).

In the case of `C[C@]1(C(=O)N(CCCC(=O)O)Cc2cccc(Cl)c2)CCN1C(=O)c1csc2ccccc12`, the activity change, negative = inhibition in assay [1] was -20.2%.

As for `COc1ccc(COc2ccc(Cc3cnc(N)nc3N)cc2OC)cc1`, the Potency entry in assay [2] is “inactive”. For the same compound, the activity change, negative = inhibition in assay [1] was -52.5%. The Potency in assay [3] is 6.81 µM (active).

The compound `CN1CCN(c2ncc(-c3cc(Cl)cc(Cl)c3Cl)c(N)n2)CC1` had a parasite growth, % of DMSO control in assay [4] of 53.8%. Moreover, the parasite growth remaining, % of DMSO control (lower = more inhibition) in assay [5] was 75.6%. The compound also showed a parasite growth, % of control (lower = inhibition) in assay [6] of 39.8%. This compound also gave a growth, % of control in assay [7] of 81.9%. Moreover, the Potency result in [2] was “inactive”.

For `Cc1c(O)cccc1C(=O)NC(CSc1ccccc1)C(O)CN1CC2CCCCC2CC1C(=O)NC(C)(C)C` (stereo unspecified), the Potency in [1] was 31.6 µM (active).

For the compound `Cn1cc(-c2cnc3ccc4ccc(CS(=O)(=O)NCc5ccccn5)cc4c(=O)c3c2)cn1`, the activity change, negative = inhibition in [1] was -59.2%.

For `NS(=O)(=O)c1ccc(Cc2c(-c3cccc(-c4ccccc4)c3)nn(-c3nc(C(=O)O)cs3)c2CC2CC2)cc1`, the Potency result in assay [2] was “inactive”. Also, the activity change, negative = inhibition in assay [1] is -32.8%. For the same compound, in assay [3], the Potency was 8.57 µM (active).

As to `Cn1c(CCCCCCC(=O)NO)nc2cc(N(CCCl)CCCl)ccc21`, the Potency result in assay [2], in assay [8] and in assay [9] was “inactive” each time. The figures for the Z-AUC in assay [10], in assay [10] (setting [17]) and in [10] (measured here: PEO4 Z-AUC) were -0.877 (inactive), -0.482 and -0.0287, respectively.

Turning to `CNC(=O)c1c(-c2ccc(F)cc2)oc2cc(N(CCO)S(C)(=O)=O)c(C3CC3)cc12`, in assay [1], the activity change, negative = inhibition is -3.84%.

`CCc1ccc(N(CC(C)C)S(=O)(=O)c2ccc(OCC3CCOCC3)c(CO)c2)cc1`: the Potency result in assay [2] was “inactive”. In addition, in [1], the activity change, negative = inhibition was -88.5%. Besides, in assay [3], the Potency is 24.1 µM (active).

`CC1(C)CC(O)CC(C)(C)N1O`: the Potency result in [2], in assay [11], in [12], in [8] and in assay [9] was “inactive” each time. The activity change, negative = inhibition in [1] is -11.7%. Besides, the Z-AUC in assay [10] was 0.107 (inactive); in assay [10] (setting [17]), 0.652; in assay [10] (measured here: PEO4 Z-AUC) it was 0.604.

Take `CC[C@H](CC[C@@H](C)[C@H]1CC[C@H]2[C@@H]3CC=C4C[C@@H](O)CC[C@]4(C)[C@H]3CC[C@]12C)C(C)C`: the Potency result in assay [2], in assay [13] and in assay [14] was “inactive” each time. Further, the activity change, negative = inhibition in assay [1] is -9.4%.

As for `CNC(=O)[C@H]1O[C@@H](n2cnc3c(NCc4cccc(I)c4)nc(Cl)nc32)[C@H](O)[C@@H]1O`, the Potency result in [1] is “inactive”.

In the case of `COc1ccc(C(=O)C2CCN(CC(=O)N(Cc3nc4c(c(=O)[nH]3)COCC4)CC3CC3)CC2)cc1`, the Potency entry in assay [2] is “inactive”. For the same compound, the activity change, negative = inhibition in assay [1] is -20.6%. Further, the Potency in assay [3] is 8.57 µM (active).

`CC(C)=CCC/C(C)=C/CC/C(C)=C/CSc1ccccc1C(=O)O`: the call in assay [15] was inactive. The Potency entry in assay [16] and in [2] was “inactive” in each case. In assay [1], the activity change, negative = inhibition was -15.6%.

For the compound `CC1=C(/C=C/C(C)=C/C=C/C(C)=C/C=C/C=C(C)/C=C/C=C(C)/C=C/C2=C(C)CCCC2(C)C)C(C)(C)CCC1`, the Potency entry in [2], in assay [13] and in [14] was “inactive” each time. The activity change, negative = inhibition in assay [1] was -16.6%.
